# Data from PubChem BioAssay (EPA / NIEHS).
# Inconclusive results are not listed. Activity calls are given as the source filed them. The calls were made as follows, unless noted: active = hit-call score of the fitted dose curve at least 0.9, where 1 is the maximum; inconclusive = response in the unintended direction; inactive = score below 0.9.
# How the values were obtained:
# [1] = CCTE_Harrill_HTTr_Apoptosis_MCF7: CCTE's 6-hour Apoptosis Assessment for the High-Throughput Transcriptomics (HTTr) Platform, in MCF-7 cells cultured in DMEM + 10% fetal bovine serum, Harrill Lab (AID 2284011; active = hit-call score of the fitted dose curve at least 0.9, where 1 is the maximum; inactive = score below 0.9)
# How it was run: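 Apoptosis in MCF-7 cells grown in DMEM with 10% fetal bovine serum was scored after a six hour exposure by high content imaging of caspase-3/7 activation (CellEvent Caspase 3/7 Green), with DMSO serving as negative control and baseline.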
# [2] = CCTE_Harrill_HTTr_CellCount_MCF7: CCTE's Cell Proliferation Assessment for the High-Throughput Transcriptomics (HTTr) Platform, Harrill Lab (AID 2284012);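 also: cells exposed to compound for six hours; intended direction is loss of nuclei count meaning fewer cells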
# How it was run: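 Cell count served as viability reporter: loss of Hoechst-stained nuclei, counted by high content imaging, marks decreased growth or survival. Exposure was 6 h in MCF-7 cells across eight concentrations, with DMSO as baseline.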
smiles,measurement,setting,value
CCCCOC(=O)N(C)SN(C)C(=O)Oc1cccc2c1OC(C)(C)C2,outcome,[1],inactive
same,outcome,[2],inactive
